Screening data from PubChem.
Bim-Mcl-1: inhibitors of Bim-Mcl-1 interaction, human; Bead-based flow cytometry, Bim peptide-Mcl-1 binding; inhibition, % at 10 µM; 190,000 compounds, 0.1% hits; in the data active = inhibition above about 40%
Target sequence (Q07820 whole entry, looked up): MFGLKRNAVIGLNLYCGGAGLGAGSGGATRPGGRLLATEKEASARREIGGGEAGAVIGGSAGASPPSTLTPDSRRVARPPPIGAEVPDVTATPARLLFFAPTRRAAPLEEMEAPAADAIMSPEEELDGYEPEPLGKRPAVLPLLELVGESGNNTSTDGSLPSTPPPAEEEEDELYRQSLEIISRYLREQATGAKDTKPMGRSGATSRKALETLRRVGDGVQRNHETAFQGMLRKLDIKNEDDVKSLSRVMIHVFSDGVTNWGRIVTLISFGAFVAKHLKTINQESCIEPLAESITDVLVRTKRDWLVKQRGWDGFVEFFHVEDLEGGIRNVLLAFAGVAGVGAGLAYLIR
BCLXL inh: inhibitors of human Bcl-xL; 320,000 compounds, 0.7% hits; AID 2129; GST-Bcl-xL / FITC-Bim BH3 peptide fluorescence polarization; Q07817; inhibition, % at 10.9 µM;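 active = inhibition above the mean of all tested compounds plus 3 SD, cutoff set per campaign, cut at about 30% in these data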;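 note: inhibitors lower millipolarization by displacing the labeled peptide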
MCL1-BIM inh: inhibitors of human MCL1 binding to BIM-BH3 peptide. inhibition, % at 10.9 µM. GST-MCL1 / FITC-Bim-BH3 fluorescence polarization. Q07820. 320,000 compounds, 0.68% hits;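 active = inhibition above the mean inhibition of all tested compounds plus 3 SD, set per campaign, cut at about 40% in these data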;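 note: higher means more loss of mP so more displacement of Bim peptide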
Mcl1-Noxa inh: disrupts binding of human Mcl-1 to Noxa peptide; TR-FRET Mcl-1/Noxa peptide binding, 2 h; AID 1022; inhibition, % at 21.7 µM; 220,000 compounds, 1.5% hits;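 active = compounds that cut the protein-peptide binding signal by more than 50% relative to plate controls in a single-dose test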;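 note: His-tagged Mcl-1 with rhodamine Noxa BH3 peptide and terbium anti-His antibody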
GLD-1 RNA inh: GLD-1-TGE RNA interaction inhibition (C. elegans). Q17339. purified GLD-1 + fluorescein TGE RNA, fluorescence polarization. inhibition, % at 5.96 µM. 320,000 compounds, 0.44% hits. AID 2280;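 active = percent inhibition above a per-plate cutoff, the plate mean of test compounds plus 3 SD, cut at about 30% in these data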
Mcl1-Bid inh: Mcl-1/Bid interaction inhibition | Q07820 | TR-FRET Mcl-1/Bid-Dy647 peptide binding, 1536-well | inhibition, % at 21.7 µM | 220,000 compounds, 0.97% hits;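 active = compounds that cut the binding signal by more than half at the single screening dose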;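 note: His-tagged Mcl-1 with europium anti-His antibody binding Bid BH3 peptide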
Each line names hits and unclear results; the compound was inactive in the other large screens. Hits are enriched below; roughly 2.3% of the tested compounds scored in any of these assays.

O=C(N=Nc1c(O)[nH]c2ccccc12)c1cc(NS(=O)(=O)c2cccs2)cc(NS(=O)(=O)c2cccs2)c1	Mcl1-Noxa inh 57
Cc1ccc(NC(=O)C(=O)NCc2ccc(/C=C(/C#N)C(=O)NCc3cccnc3)o2)cc1C	Mcl1-Bid inh 95
Cc1ccc(N(C)C(=O)CCS(=O)(=O)c2cc3c(cc2Cl)NC(=O)CO3)cc1	none (no result: Bim-Mcl-1, Mcl1-Noxa inh, Mcl1-Bid inh)
Nc1cc2c(cc1C(=O)c1cccc(Br)c1)OCCO2	none
Cc1noc(C)c1COc1ccc(C(=O)Nc2cccnc2)cc1	Mcl1-Noxa inh 53 (no result: BCLXL inh, MCL1-BIM inh, GLD-1 RNA inh)
O=c1oc(-c2ccccc2)nc2sc3c(c12)CCC3	Mcl1-Noxa inh 59.6
O=c1c(-c2ccccc2)coc2c(CN3CCCC3)c(O)ccc12	none
COC(=O)Cn1cc(/C=N/NC(=O)COc2cccc3cccnc23)c2ccccc21	Mcl1-Bid inh 65
O=C(Cc1cccs1)N/N=C/C=C\c1ccco1	Mcl1-Noxa inh 90
Oc1cc2c(cc1C(c1ccc(Br)cc1)N1CCCC1)OCO2 (stereo not drawn)	Mcl1-Noxa inh 82, Mcl1-Bid inh 90 (no result: BCLXL inh, MCL1-BIM inh, GLD-1 RNA inh)
O=C(O)c1ccc(-c2ccc(/C=C3\NC(=O)N(Cc4ccc(Cl)cc4)C3=O)o2)cc1Cl	Mcl1-Noxa inh 56 (no result: BCLXL inh, MCL1-BIM inh, GLD-1 RNA inh)
COc1cccc(N2C(=O)[C@H]3C(C(=O)c4cnccn4)=NN[C@H]3C2=O)c1	BCLXL inh 37 (no result: Bim-Mcl-1)
CCN(C(=O)COC(=O)c1cc(-c2ccc(C)o2)nc2ccccc12)C1CCS(=O)(=O)C1 (stereo not drawn)	Mcl1-Noxa inh 68
Cc1ccc(C(=O)C2CCN(S(=O)(=O)c3ccc(C(=O)O)cc3)CC2)cc1	none (no result: Bim-Mcl-1, Mcl1-Noxa inh, Mcl1-Bid inh)
CC(C)OC(=O)C1=C2SCC(=O)N2C(N)=C(C#N)C1	BCLXL inh 37
CC(C)(C)OC(=O)NCCCC[C@H](NC(=O)c1nc[nH]c1C(=O)NC(c1ccccc1)c1ccccc1)C(=O)OC(C)(C)C	none
CCOC(=O)c1ccc(NC(=O)N2CCCCCC2)cc1	none (no result: Bim-Mcl-1, Mcl1-Noxa inh, Mcl1-Bid inh)
CCC(C)(C)NC(=O)CN(Cc1ccc(F)cc1)C(=O)CCC(=O)Nc1ccccn1	none (no result: Bim-Mcl-1, Mcl1-Noxa inh, Mcl1-Bid inh)
COc1ccc(N=Nc2ccc(O)c3ncccc23)cc1	Mcl1-Bid inh 73 (no result: Bim-Mcl-1)
CC1c2cccn2CCN1S(=O)(=O)c1ccc(F)cc1 (stereo not drawn)	none (no result: Bim-Mcl-1, Mcl1-Noxa inh, Mcl1-Bid inh)
COc1ccc(/C=N/n2c(-c3ccccc3)n[nH]c2=S)cc1	none (no result: Bim-Mcl-1, Mcl1-Noxa inh, Mcl1-Bid inh)
Cc1ccc2cccc(Oc3ncnc4scc(-c5ccc(Cl)cc5)c34)c2n1	Mcl1-Bid inh 99
CC(=O)Nc1ccc(NC2=CC(=O)c3ccccc3C2=O)cc1	none (no result: Bim-Mcl-1, Mcl1-Noxa inh, Mcl1-Bid inh)
Cc1ccc(S(=O)(=O)N(C)CC(O)Cn2c3ccccc3c3ccccc32)cc1 (stereo not drawn)	Mcl1-Bid inh 72.4
C(=C\c1nnc2c3ccccc3ncn12)/c1ccccc1	none
COc1cc(N2N=C(c3ccccc3)CC2c2ccccc2)c(C=O)cc1C=O (stereo not drawn)	none (no result: Bim-Mcl-1, Mcl1-Noxa inh, Mcl1-Bid inh)
CC(=O)Nc1ccc(/C=C2/Sc3ccccc3C2=O)cc1	Mcl1-Noxa inh 72
CCN(CC)CCCNc1nc(SC)nc2sc3c(c12)CCN(C)C3	BCLXL inh 71 (no result: Bim-Mcl-1, Mcl1-Noxa inh, Mcl1-Bid inh)
CN(C)c1cccc(C(=O)NN2C(=O)NC3(CCCCC3)C2=O)c1	none (no result: Bim-Mcl-1, Mcl1-Noxa inh, Mcl1-Bid inh)
Cc1ccccc1/C=N/Nc1ccnc2cc(Cl)ccc12	Mcl1-Noxa inh 98, Mcl1-Bid inh 52
Cc1ccnc2nc(C(=O)OCC(=O)Nc3ccccc3C(C)(C)C)nn12	none
O=C(Nc1ccc(S(=O)(=O)Nc2nccs2)cc1)c1cc(-c2ccccc2Cl)nc2ccccc12	Mcl1-Bid inh 99
Cc1cccc(CSc2nc3c(c(-c4cccs4)c2C#N)CN(C)CC3)c1	BCLXL inh 33
CCOC(=O)C1(CC2CC2)CCN(Cc2ccc3cccc(F)c3n2)CC1	none
O=C(CSc1nc2ccccc2c(=O)n1CCCN1CCOCC1)Nc1ccc(F)c(Cl)c1	none (no result: Bim-Mcl-1, BCLXL inh, MCL1-BIM inh, Mcl1-Noxa inh, Mcl1-Bid inh)
COc1ccc(NC(=O)C(=O)NCCN2CCN(C(=O)c3cccs3)CC2)cc1	Mcl1-Noxa inh 62
CC(C)N(CCNC(=O)c1oc(=O)c2ccccc2c1-c1ccccc1)Cc1ccco1	none
CC1O[C@@H](O[C@H](C)CC[C@@H](C)O)C(O)C[C@H]1O (stereo partly drawn)	none (no result: Bim-Mcl-1, Mcl1-Noxa inh, Mcl1-Bid inh)
